Source: PubChem BioAssay (NCI)
The panel holds about 79,000 compounds, 15% with a hit somewhere; the sample as a whole holds those more often. Active and inactive are the calls of the source. Rule as the data show it: active = growth inhibition above about 70%; inactive = the rest.

How the values were obtained:
[1] = NCI Yeast Anticancer Drug Screen. Data for the rad50 strain (AID 155);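 also: 0% = growth of vehicle-only cultures of the same strain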; conditions: S. cerevisiae rad50 strain growth inhibition; at 50.0 µM; hits give high values
Summary of the method: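 Growth of the mutant yeast was measured after compound exposure and referenced to vehicle-treated cultures.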

[2] = NCI Yeast Anticancer Drug Screen. Data for the mec2-1 strain (AID 157); conditions: S. cerevisiae mec2-1 strain, at 50.0 µM, hits give high values
Summary of the method: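 Strain: mec2-1 (DNA repair/cell cycle alteration). Compound exposure, then growth measured; inhibition expressed relative to vehicle.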

[3] = NCI Yeast Anticancer Drug Screen. Data for the sgs1 mgt1 strain (AID 161);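 also: 0% = growth of cultures given vehicle only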; conditions: S. cerevisiae sgs1 mgt1 strain, at 50.0 µM, hits give high values
Summary of the method: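 Read-out: growth inhibition vs vehicle controls. Cells: mutant yeast strain deficient in DNA damage repair.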

[4] = NCI Yeast Anticancer Drug Screen. Data for the cln2 rad14 strain (AID 165);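 also: 0% = growth equal to vehicle treated cultures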; conditions: S. cerevisiae cln2 rad14 strain, at 50.0 µM, hits give high values
Summary of the method: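 Compounds are applied to the cln2 rad14 yeast strain, and growth is then compared with that of vehicle-treated cultures to give inhibition.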

[5] = NCI Yeast Anticancer Drug Screen. Data for the bub3 strain (AID 167); conditions: S. cerevisiae bub3 mutant strain, at 50.0 µM, hits give high values
Summary of the method: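 Whole-cell yeast assay. The mutant strain was incubated with compounds, and growth inhibition was determined by comparison with vehicle-treated cells.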

[6] = NCI Yeast Anticancer Drug Screen. Data for the mlh1 rad18 strain (AID 175); conditions: S. cerevisiae mlh1 rad18 strain growth inhibition; at 50.0 µM; hits give high values
Summary of the method: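 Read-out is yeast growth inhibition, calculated against vehicle-only controls. The compound was applied to a strain engineered with DNA damage repair alterations.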

Measured: growth inhibition

CCOC(=O)N(C)C(=C(F)F)C(F)(F)F
inactive: [1] 9.1% | [2] -0.1% | [3] 10.8% | [4] 33.6% | [5] 12.4% | [6] -26.1%

CCc1c(C)[nH]c2c1C(=O)CCC2
inactive: [1] 15.6% | [2] -4.65% | [3] 38.1% | [4] 18.1% | [5] 24.9% | [6] 46.9%

CCC/C=C/c1cc2c(cc1O)CC[C@@H]1[C@@H]2CC[C@]2(C)[C@@H](O)CC[C@@H]12
inactive: [1] 19.2% | [2] 16.4% | [3] 45.6% | [4] 35.4% | [5] 41.3% | [6] 23.9%

O=C(O)C1CCCCCC1
inactive: [1] 7.45% | [2] 0.65% | [3] 1.8% | [4] -2.55% | [5] 8.65% | [6] 2%

O=C(NNC(=O)c1ccc2ccccc2c1)c1cccc(Br)c1
inactive: [1] -21.1% | [2] -20.6% | [3] -6.55% | [4] 10.1% | [5] -5.6% | [6] -7.95%

O=C1CC[C@@H](S(=O)(=O)c2ccccc2)[C@H](/C=C/c2ccccc2)O1
inactive: [1] -5.5% | [2] 25.2% | [3] 37.6% | [4] 26.1% | [5] -7.4% | [6] -15.9%

CSc1ccc(NC(=O)C(Cl)Cl)cc1
inactive: [1] -3.35% | [2] 5.8% | [3] 5.1% | [4] 13% | [5] -15.3% | [6] 1.9%

O=C1c2ccccc2-c2oc(=O)c3ccccc3c21
inactive: [1] -19.9% | [2] -1.5% | [3] -6.05% | [4] -17.2% | [5] 2.2% | [6] -15.9%

CC(C)CC(=O)C(C)C(C)C (configuration not stated)
inactive: [1] 12.4% | [2] -1.85% | [3] 4.25% | [4] -4.25% | [5] 4% | [6] 1.5%

CCC(C)NC(=O)C1C2CCC(C2)C1C(=O)NC(C)CC (configuration not stated)
inactive: [1] 10.7% | [2] -2.9% | [3] -10.2% | [4] -18.9% | [5] -7.5% | [6] 7%

Cc1cc[c]([Sb]2([c]3ccc(C)cc3)([c]3ccc(C)cc3)[NH]c3cc(C(c4ccccc4)(c4ccccc4)c4ccccc4)cc(C(C)(C)C)c3[O]2)cc1
inactive: [1] -1.65% | [2] 14.3% | [3] 5.15% | [4] -23.6% | [5] -1.25% | [6] 11.1%

O=C=Nc1cc(Cl)ccc1Cl
inactive: [1] 38.5% | [2] 21.8% | [3] 17.4% | [4] -24.4% | [5] 7.95% | [6] 28.9%

Cc1c(F)cccc1NC(=O)OC(C)C
inactive: [1] 18.2% | [2] -5.15% | [3] -0.7% | [4] -50.8% | [5] 12.8% | [6] 5.1%

O=C(Nc1cccc(Cl)c1)Oc1cccnc1
inactive: [1] -5.1% | [2] -29.9% | [3] 7.7% | [4] -4.55% | [5] -2.85% | [6] -12.6%

Cn1c2nc(-[n+]3ccc(N4CCOCC4)cc3)nc-2c([O-])n(C)c1=O
inactive: [1] -20.8% | [2] 1.1% | [3] -17.9% | [4] -44.9% | [5] -10.8% | [6] -11.7%

O=C(O)COc1cc([N+](=O)[O-])c(Cl)cc1Cl
inactive: [1] 7.75% | [2] -11.9% | [3] 18.6% | [4] 15.6% | [5] -1.4% | [6] 20.6%

O=C(CC(C(=O)O)S(=O)(=O)O)Nc1ccc(S(=O)(=O)c2ccc(NC(=O)CC(C(=O)O)S(=O)(=O)O)cc2)cc1 (configuration not stated)
inactive: [1] 2.45% | [2] 4.55% | [3] 2.55% | [4] -5.55% | [5] -7.9% | [6] -11.3%

C=CCOc1ccc(C2C(C(=O)OC)C(=O)CC(O)(c3ccccc3)C2C(=O)OC)cc1OC (configuration not stated)
inactive: [1] -63.2% | [2] -24.6% | [3] -14.9% | [4] -13.2% | [5] -0.9% | [6] -19.7%

COc1ccc2c(c1OC(C)=O)C1=CC(OC(C)=O)=CCC13CCN(C)C3C2 (configuration not stated)
inactive: [1] 2.75% | [2] -0.15% | [3] -10.8% | [4] -4.7% | [5] -6.4% | [6] -0.15%

CN1CCCCCC1
inactive: [1] -8.05% | [2] -8.45% | [3] 5.95% | [4] -4.95% | [5] -10.9% | [6] -0.85%

CCc1cccc(CC)c1NC(=S)NN
inactive: [1] 17.4% | [2] 15.3% | [3] 41.9% | [4] -6% | [5] 24.2% | [6] 5.55%

CCCc1c(C(=O)O)c(-c2cccc3ccccc23)c(CCC)c2c1-c1cccc3cccc-2c13
inactive: [1] 54.5% | [2] 35% | [5] 30.2%
active: [3] 76% | [4] 71.2% | [6] 73.5%

CNc1nc(C)nc(NC)n1
inactive: [1] -29.9% | [2] -5.1% | [3] -30.4% | [4] -36.2% | [5] 18.4% | [6] -22.9%

c1ccc2c(c1)CSc1ccccc1-2
inactive: [1] 9.8% | [2] -8.9% | [3] -6.4% | [4] -12.2% | [5] 7% | [6] -3.65%

NC(=O)NNc1ccccc1
inactive: [1] 3.6% | [2] 6.2% | [3] -1.85% | [4] -16.4% | [5] -7.2% | [6] -29.2%

CCCCCC/C(=C\c1ccc(O)cc1)C(=O)O
inactive: [1] 17.6% | [2] 36.1% | [3] 32.8% | [4] 47.9% | [5] 39.6% | [6] 41.8%

CC1(C)C=CC=C(C(=O)O)C=C1
inactive: [1] -23.1% | [2] -24% | [3] -34.2% | [4] -21.4% | [5] -13.7% | [6] -14.7%

O=C(NC(=O)c1cccc(Cl)c1)Nc1ccccc1
inactive: [1] 3.1% | [2] -15.1% | [3] -19.6% | [4] -22% | [5] -10.7% | [6] -5.15%

N#CCc1ccc(C(C#N)C(=O)CCC(=O)C(C#N)c2ccc(CC#N)cc2)cc1 (configuration not stated)
inactive: [1] 11.7% | [2] 11.3% | [3] -13.1% | [4] 34.1% | [5] -0.3% | [6] 22.1%

N#Cc1ccc(OCCCCCOc2ccc([N+](=O)[O-])cc2)cc1
inactive: [1] 19.4% | [2] 11.6% | [3] 8.65% | [4] 12.8% | [5] 13.9% | [6] 4.4%

CCC(C)(C)c1ccc(O)c(CNCCO)c1
inactive: [1] 26.8% | [2] -2.55% | [3] 2.9% | [4] -18.9% | [5] 7.55% | [6] 8.85%

COC(=O)c1c2c(cc3c1CC1(Cc4cc5c(c(C(C)=O)c4C1)CCC5)C3)CCC2 (configuration not stated)
inactive: [1] -34.1% | [2] -15.5% | [3] -63.8% | [4] -4.1% | [5] -20.7% | [6] -41.5%

CCOC(=O)C(=NNc1cc(OC)c(Cl)cc1OC)C(=O)OCC
inactive: [1] 8.25% | [2] -9.95% | [3] -7.4% | [4] -25.4% | [5] 1.7% | [6] 6.05%

CC(=O)Oc1ccc(OC(C)=O)c2cc3c(cc12)C(=O)C(C)=C(C)C3=O
inactive: [1] 0.4% | [2] 2.35% | [3] 1.1% | [4] -7.05% | [5] 3.35% | [6] 4.85%

Cn1c(=O)c2[nH]c(SCc3ccccn3)nc2n(C)c1=S
inactive: [1] 6.05% | [2] -42.5% | [3] -20.9% | [4] -47.1% | [5] -26.6% | [6] 13.4%

NC(=O)SCC(=O)Nc1ccc2ncccc2c1
inactive: [1] -18.9% | [2] 4.7% | [3] -22.8% | [4] -27.2% | [5] -8.15% | [6] 2.8%

CCCCCCCCCCCCCCC(=O)OCCN(C)C
inactive: [1] -3.6% | [2] -18% | [3] 1.45% | [4] -18.2% | [5] 8.35% | [6] -10.1%
